# Assay results reported in PubChem BioAssay.
# Several values for one entry are separate records, joined by “and”; a condition that tells them apart may be missing. Identical values can stand only once. Activity calls are given as the source filed them. Unless noted, no stated cut-off is given here; in the data, active means inhibition above about 80%; inactive means the rest.
# Legend:
# [1] = hESC survival regulators, cell-based (AID 493140; call rule not given here;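 further: cells exposed to compounds for four days before counting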); conditions: human embryonic stem cell survival screen; stronger effect = higher value
# [2] = liver-stage malaria parasite growth inhibition, primary screen, cell-based, HepG2, luciferase luminescence, HepG2 viability (AID 624349; in the data active means parasite load remaining mostly below about 12%, no sharp cut-off; inactive means mostly above about 10%;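 further: 100% = mean of DMSO negative control wells on the same plate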); conditions: P. berghei liver stage in HepG2, luciferase luminescence, concentration not given here; parasite load remaining: stronger effect = lower value; viability: measured here: HepG2 viability without parasites
# [3] = sensitizers of A549 cells to miR-34 induction, primary screen, imaging, A549 dox-inducible miR-34, nuclei and caspase counts (AID 1347080;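 active means compounds whose cell count with miR-34 switched on is under 0.7 times the count with it off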); conditions: A549 miR-34 inducible, Hoechst nuclei count, 48 h
# [4] = survival rescue of mitochondrial mutant cells in low glucose, primary screen, MELAS cybrids, Rieske KO mouse fibroblasts, CellTiter-Glo (AID 1508586;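 active means mean z-score across replicates of 1.96 or higher in either the MELAS or the Rieske mutant cell line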;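 further: z relative to plate mean and SD of compound and empty wells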)
# [5] = LFS_MB_P medulloblastoma growth inhibition, cell-based, chromothripsis tumors, cisplatin or BGB combos (AID 1671449); conditions: LFS_MB_P medulloblastoma cells;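 further: cells exposed for 96 hours; 0% = vehicle DMSO and 100% = killing by high DMSO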
# [6] = HDN33 neuroblastoma growth inhibition, cell-based, chromothripsis tumors, cisplatin or BGB combos (AID 1671450); conditions: HDN33 neuroblastoma cells, stronger effect = higher value;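 further: cells exposed to compound for four days; 0% = vehicle DMSO and 100% = cell killing by high DMSO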
# [7] = ICB984 medulloblastoma cell growth inhibition, synergistic combos for chromothripsis tumors, cisplatin or BGB combos (AID 1671451; call rule not given here;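 further: cells exposed for 96 hours before readout; 0% = vehicle DMSO and 100% = killing by high DMSO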); conditions: ICB984 medulloblastoma cells, drug combinations, stronger effect = higher value
# [8] = LFS_MB_1R medulloblastoma cell growth inhibition, synergistic combos for chromothripsis tumors, cisplatin or BGB combos (AID 1671452); conditions: LFS_MB_1R medulloblastoma cells, stronger effect = higher value;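 further: cells exposed for 96 hours before readout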
# [9] = HTB85 osteosarcoma cell growth inhibition, synergistic combos for chromothripsis tumors, BGB or cisplatin IC20 combos (AID 1671453); conditions: HTB85 osteosarcoma cells, drug combinations, stronger effect = higher value;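 further: cells exposed for 96 hours before readout; 0% = vehicle DMSO and 100% = high DMSO killing control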
# [10] = CRL2098 osteosarcoma cell growth inhibition, synergistic combos for chromothripsis tumors, BGB or cisplatin IC20 combos (AID 1671454); conditions: CRL2098 osteosarcoma cells, drug combinations, stronger effect = higher value;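 further: cells exposed for 96 h before readout; 0% = vehicle DMSO and 100% = killing by high DMSO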
# [11] = HD-MB03 medulloblastoma cell growth inhibition, synergistic combos for chromothripsis tumors, BGB or cisplatin IC20 combos (AID 1671455; in the data active means inhibition above about 83%;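 further: 0% = vehicle DMSO and 100% = high DMSO as cytotoxic control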); conditions: HD-MB03 medulloblastoma cells, stronger effect = higher value
# [12] = UWB1.289 ovarian carcinoma cell growth inhibition, synergistic combos for chromothripsis tumors, BGB or cisplatin combos (AID 1671456); conditions: UWB1.289 ovarian carcinoma cells, stronger effect = higher value;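 further: cells exposed to compound for four days; 0% = vehicle DMSO and 100% = killing by high DMSO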
# [13] = LFS_MB_2R medulloblastoma cell growth inhibition, synergistic combos for chromothripsis tumors, cisplatin combos (AID 1671457); conditions: LFS_MB_2R medulloblastoma cells, stronger effect = higher value;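 further: cells exposed to compound for four days before readout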
# [14] = MDA-MB-436 breast carcinoma cell growth inhibition, synergistic combos for chromothripsis tumors, BGB or cisplatin combos (AID 1671458; call rule not given here;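 further: cells exposed for 96 hours; 0% = vehicle DMSO and 100% = killing by high DMSO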); conditions: MDA-MB-436 breast carcinoma growth inhibition, drug combinations, stronger effect = higher value
# [15] = UWB1.289_BRCA1 ovarian cancer growth, cell-based, BGB or cisplatin combinations (AID 1671459); conditions: UWB1.289 BRCA1 ovarian carcinoma, drug combinations, stronger effect = higher value
# [16] = human astrocyte viability loss, single and combined drugs, cytotoxicity control for chromothriptic childhood tumor combination screen, cell-based, BGB or cisplatin IC20 combos (AID 1671460); conditions: Human astrocytes, drug combinations, stronger effect = higher value;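 further: cells exposed to compounds for 96 hours before viability readout; 0% = vehicle and 100% = killing control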
# [17] = growth inhibition of BT084 medulloblastoma cells, cell-based, ICGC_MB145, cisplatin and BGB IC40 combos (AID 1671461); conditions: drug combinations, stronger effect = higher value;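 further: cells exposed to drugs for 96 hours; 0% = vehicle DMSO and 100% = high DMSO full killing control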
# [18] = growth inhibition of RCMB18 medulloblastoma cells, cell-based, cisplatin and BGB IC40 combos (AID 1671462); conditions: stronger effect = higher value;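 further: cells exposed to compound for four days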
# [19] = growth inhibition of CRL1545 osteosarcoma cells, cell-based, cisplatin and BGB IC20 combos (AID 1671464); conditions: stronger effect = higher value;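 further: cells exposed to compound for 96 hours before readout; 0% = vehicle DMSO and 100% = high DMSO killing control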
# [20] = measured here: combination with BGB IC40, at 0.05 µM
# [21] = measured here: with BGB IC20 combination, at 0.5 µM
# [22] = measured here: with cisplatin IC20 combination, at 0.5 µM
# [23] = measured here: combination with cisplatin, at 0.5 µM
# [24] = measured here: combination with cisplatin, at 5 µM
smiles,measurement,setting,value
Nc1nc2n[nH]nc2c(=O)[nH]1,survival,[1],1.83 (inactive)
same,parasite load remaining,[2],236% (inactive) and 549% (inactive)
same,viability,[2],41.1% and 96.1%
same,fold change,"[3]; stronger effect = lower value, cell number ratio, induced over uninduced",0.89 (inactive) and 0.844 (inactive)
same,fold change,[3]; measured here: relative caspase fold change +Dox/-Dox,1.24 and 2.05
same,cell count,"[3]; measured here: total cells with miR-34 induction, stronger effect = lower value",3000 and 5470
same,cell count,[3]; measured here: total cells without miR-34 induction,3360 and 6490
same,z-score,"[4]; MELAS cybrid survival, CellTiter-Glo 48 h, stronger effect = higher value",-0.244 (inactive) and -0.54 (inactive)
same,z-score,"[4]; Rieske KO mouse fibroblast survival, CellTiter-Glo 72 h",-0.138 and -0.665
same,inhibition,"[5]; at 0.5 µM, stronger effect = higher value",-21.3% (inactive)
same,inhibition,"[5]; measured here: combination with BGB IC20, at 0.005 µM",-4.53%
same,inhibition,"[5]; measured here: combination with BGB IC40, at 0.005 µM",-37%
same,inhibition,[5]; [20],-34.6%
same,inhibition,"[5]; measured here: combination with cisplatin, at 0.5 µM, stronger effect = higher value",-31.1%
same,inhibition,"[5]; measured here: combination with cisplatin, at 5 µM, stronger effect = higher value",8.39%
same,inhibition,"[6]; BGB combo, at 5 µM",20.7%
same,inhibition,[6]; at 0.5 µM,-10.2% (inactive)
same,inhibition,"[6]; cisplatin combo, at 5 µM",6.45%
same,inhibition,[6]; [21],-12.8%
same,inhibition,[6]; [22],-5.82%
same,inhibition,"[6]; single agent, at 5 µM",42.1%
same,inhibition,"[7]; BGB IC20 combo, at 0.005 µM",-1.82%
same,inhibition,"[7]; BGB IC40 combo, at 0.005 µM",-9.06%
same,inhibition,"[7]; BGB IC40 combo, at 0.05 µM",29.3%
same,inhibition,[7]; at 0.5 µM,-25% (inactive)
same,inhibition,"[7]; cisplatin combo, at 0.05 µM",27.3%
same,inhibition,"[7]; cisplatin combo, at 0.5 µM",-32.9%
same,inhibition,"[7]; cisplatin combo, at 5 µM",-42%
same,inhibition,"[7]; measured here: 5 uM single agent, at 5 µM",-12.8%
same,inhibition,[8]; at 0.5 µM,-9.31% (inactive)
same,inhibition,[8]; [20],-15.8%
same,inhibition,[8]; [23],-8.27%
same,inhibition,[8]; [24],12.9%
same,inhibition,[9]; at 0.5 µM,-22.9% (inactive)
same,inhibition,"[9]; measured here: with BGB IC20, at 0.5 µM",-34.4%
same,inhibition,"[9]; measured here: with BGB IC20, at 5 µM",1.91%
same,inhibition,"[9]; measured here: with cisplatin IC20, at 0.5 µM",-27.1%
same,inhibition,"[9]; measured here: with cisplatin IC20, at 5 µM",-19.1%
same,inhibition,"[9]; single agent, at 5 µM",1.86%
same,inhibition,[10]; at 0.5 µM,-27.1% (inactive)
same,inhibition,"[10]; measured here: combination with BGB at IC20, at 0.5 µM",-20.7%
same,inhibition,"[10]; measured here: combination with cisplatin at IC20, at 0.5 µM",-21.9%
same,inhibition,[11]; at 0.5 µM,19.3% (inactive)
same,inhibition,"[11]; measured here: combo with BGB at IC20, at 0.5 µM",16.1%
same,inhibition,"[11]; measured here: combo with cisplatin at IC20, at 0.5 µM",19.7%
same,inhibition,[12]; at 0.5 µM,32.6% (inactive)
same,inhibition,"[12]; measured here: inhibition with BGB combination, at 0.05 µM",-18.7%
same,inhibition,"[12]; measured here: inhibition with cisplatin combination, at 0.05 µM",7.62%
same,inhibition,[13]; at 0.5 µM,-9.15% (inactive)
same,inhibition,[13]; [23],-13.8%
same,inhibition,[13]; [24],-35.4%
same,inhibition,[14]; at 0.5 µM,-11.4% (inactive)
same,inhibition,"[14]; measured here: BGB combination, at 0.5 µM",-12.2%
same,inhibition,"[14]; measured here: BGB combination, at 5 µM",-5.12%
same,inhibition,"[14]; measured here: cisplatin combination, at 0.5 µM",-17.5%
same,inhibition,"[14]; measured here: cisplatin combination, at 5 µM",11.7%
same,inhibition,"[15]; BGB combination, concentration series, at 5 µM",85.1%
same,inhibition,[15]; at 0.5 µM,38.3% (inactive)
same,inhibition,"[15]; cisplatin combination, concentration series, at 5 µM",92.1%
same,inhibition,[16]; at 0.5 µM,3.68% (inactive)
same,inhibition,"[16]; measured here: combo with BGB IC20, at 0.5 µM",0.254%
same,inhibition,"[16]; measured here: combo with cisplatin IC20, at 0.5 µM",6.71%
same,inhibition,[17]; at 0.5 µM,-32% (inactive)
same,inhibition,"[17]; cisplatin combination, at 0.5 µM",-3.22%
same,inhibition,"[17]; cisplatin combination, at 5 µM",22.6%
same,inhibition,"[17]; measured here: BGB IC40 combination 0.05 uM, at 0.05 µM",-14%
same,inhibition,"[17]; single agent, at 5 µM",6.12%
same,inhibition,[18]; at 0.5 µM,-14.7% (inactive)
same,inhibition,"[18]; cisplatin combo, at 5 µM",33.1%
same,inhibition,"[18]; measured here: BGB IC40 combination, at 0.05 µM",-43.3%
same,inhibition,[18]; [23],3.47%
same,inhibition,"[18]; single agent, at 5 µM",22.1%
same,inhibition,[19]; at 0.5 µM,-20.1% (inactive)
same,inhibition,[19]; [21],-2.71%
same,inhibition,[19]; [22],-31.6%
same,inhibition,"[19]; single agent, at 0.05 µM",-28.1%
same,inhibition,"[19]; single agent, at 5 µM",32.5%
